# Laboratory results taken from PubChem BioAssay.
# Values joined by “and” are separate entries in the source; they are usually repeats but may differ in a detail not shown here. Equal entries are not always repeated. Results filed as inconclusive are left out. For some of these results: Results with a measured potency or affinity are listed apart. Active and inactive are the calls of the source. Unless noted, the rule behind the calls is not given here.
# Key:
# [1] = target: 6-phosphogluconate dehydrogenase, decarboxylating (Homo sapiens) (UniProt P52209); assay: inhibition of human phosphogluconate dehydrogenase – biochemical, recombinant enzyme, NADPH absorbance, primary screen (AID 1159550;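 active = at least 20% inhibition of 6-phosphogluconate dehydrogenase activity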); conditions: recombinant 6PGD, NADPH absorbance 341 nm; at 10 µM; stronger effect = higher value
# Chain of 6-phosphogluconate dehydrogenase, decarboxylating (Homo sapiens) (P52209 whole entry, looked up): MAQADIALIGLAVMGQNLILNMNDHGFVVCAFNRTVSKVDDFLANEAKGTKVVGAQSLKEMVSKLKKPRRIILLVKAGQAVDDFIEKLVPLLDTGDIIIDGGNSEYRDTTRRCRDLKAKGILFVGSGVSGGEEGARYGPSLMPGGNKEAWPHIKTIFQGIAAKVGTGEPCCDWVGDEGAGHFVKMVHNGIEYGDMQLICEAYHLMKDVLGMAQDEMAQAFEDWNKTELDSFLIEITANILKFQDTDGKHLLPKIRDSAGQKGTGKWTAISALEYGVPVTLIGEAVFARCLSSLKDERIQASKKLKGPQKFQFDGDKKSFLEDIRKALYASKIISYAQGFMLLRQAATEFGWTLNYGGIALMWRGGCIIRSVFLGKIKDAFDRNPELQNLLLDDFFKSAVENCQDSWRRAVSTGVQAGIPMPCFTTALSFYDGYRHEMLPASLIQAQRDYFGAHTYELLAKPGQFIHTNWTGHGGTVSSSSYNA
# [2] = viability loss with induced miR-34 in A549 – imaging, A549 dox-inducible miR-34, nuclei and caspase counts, primary screen (AID 1347080;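 active = compounds whose cell count with miR-34 switched on is under 0.7 times the count with it off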); conditions: A549 miR-34 inducible, Hoechst nuclei count, 48 h
# [3] = MELAS cybrid and Rieske KO viability enhancers – cell-based, MELAS cybrids, Rieske KO mouse fibroblasts, CellTiter-Glo, primary screen (AID 1508586;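 active = mean z-score across replicates of 1.96 or higher in either the MELAS or the Rieske mutant cell line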;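 note: z relative to plate mean and SD of compound and empty wells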); conditions: low glucose
# [4] = target: NAD(+) hydrolase SARM1 (Homo sapiens) (UniProt Q6SZW1); assay: blocking NAD cleavage by SARM1 SAM-TIR – cell lysate, NAD-Glo luminescence (AID 1508614;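 active = compound whose remaining NAD level is above about 45 nM, limit read from the data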;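 note: higher remaining NAD means stronger inhibition of SARM1 NADase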); conditions: SAM-TIR HEK293T lysate NADase, at 1 µM, stronger effect = higher value
# Chain of NAD(+) hydrolase SARM1 (Homo sapiens) (Q6SZW1 whole entry, looked up, the tested form may be a part): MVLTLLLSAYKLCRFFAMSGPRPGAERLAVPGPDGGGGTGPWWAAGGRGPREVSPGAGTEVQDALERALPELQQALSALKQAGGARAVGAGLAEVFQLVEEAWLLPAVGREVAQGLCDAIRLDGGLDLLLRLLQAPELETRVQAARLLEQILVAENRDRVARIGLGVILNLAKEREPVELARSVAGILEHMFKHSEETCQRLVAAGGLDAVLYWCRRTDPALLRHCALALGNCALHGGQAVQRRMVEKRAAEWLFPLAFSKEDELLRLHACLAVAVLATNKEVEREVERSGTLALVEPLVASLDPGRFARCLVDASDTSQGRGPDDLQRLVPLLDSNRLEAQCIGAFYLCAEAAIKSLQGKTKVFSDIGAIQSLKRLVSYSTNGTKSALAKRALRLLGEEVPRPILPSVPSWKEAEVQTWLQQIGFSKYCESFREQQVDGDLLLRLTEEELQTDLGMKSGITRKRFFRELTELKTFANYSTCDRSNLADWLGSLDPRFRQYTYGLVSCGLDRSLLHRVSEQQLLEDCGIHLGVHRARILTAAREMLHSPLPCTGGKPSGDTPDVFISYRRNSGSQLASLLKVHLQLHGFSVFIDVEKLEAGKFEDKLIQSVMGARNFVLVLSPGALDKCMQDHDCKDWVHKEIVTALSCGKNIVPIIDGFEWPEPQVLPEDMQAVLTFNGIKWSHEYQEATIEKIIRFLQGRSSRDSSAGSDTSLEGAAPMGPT
# [5] = target: Mitogen-activated protein kinase 7 (Homo sapiens) (UniProt Q13164); assay: Gal4-ERK5 driven luciferase induction – cell-based, HTS, primary screen (AID 1508626;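 active = luciferase signal above three times the same-plate solvent-only control wells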;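 note: luciferase driven by Gal4-ERK5 fusion binding five Gal4 sites before minimal TATA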); conditions: HeLa Gal4-ERK5 transactivation, 18 h, at 5 µM, stronger effect = higher value
# Chain of Mitogen-activated protein kinase 7 (Homo sapiens) (Q13164 whole entry, looked up, the tested form may be a part): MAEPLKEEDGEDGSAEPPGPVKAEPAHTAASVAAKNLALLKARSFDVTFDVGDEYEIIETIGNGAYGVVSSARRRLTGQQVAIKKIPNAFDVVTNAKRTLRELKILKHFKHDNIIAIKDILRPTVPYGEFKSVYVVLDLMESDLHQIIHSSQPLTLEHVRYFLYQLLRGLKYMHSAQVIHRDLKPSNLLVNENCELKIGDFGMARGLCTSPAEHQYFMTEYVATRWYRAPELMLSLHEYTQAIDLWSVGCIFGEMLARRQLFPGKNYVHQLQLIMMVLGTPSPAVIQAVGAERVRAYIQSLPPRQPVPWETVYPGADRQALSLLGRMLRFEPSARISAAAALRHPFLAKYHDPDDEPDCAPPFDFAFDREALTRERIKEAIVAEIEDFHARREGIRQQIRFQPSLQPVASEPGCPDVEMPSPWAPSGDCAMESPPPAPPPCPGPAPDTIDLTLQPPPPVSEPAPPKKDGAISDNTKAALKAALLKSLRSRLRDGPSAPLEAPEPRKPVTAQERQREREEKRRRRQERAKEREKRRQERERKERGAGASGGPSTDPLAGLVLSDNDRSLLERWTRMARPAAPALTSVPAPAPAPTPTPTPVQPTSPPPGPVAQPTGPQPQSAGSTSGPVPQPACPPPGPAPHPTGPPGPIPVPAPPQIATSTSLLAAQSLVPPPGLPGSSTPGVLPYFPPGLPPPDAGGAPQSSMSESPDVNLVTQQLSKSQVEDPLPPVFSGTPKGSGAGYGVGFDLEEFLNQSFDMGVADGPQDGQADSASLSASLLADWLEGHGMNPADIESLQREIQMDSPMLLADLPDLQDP
# [6] = blockers of polyQ-driven CASP3 activation – cell-based (AID 1583); conditions: polyglutamine-induced caspase-3 activation, cell assay; stronger effect = higher value;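 tested at 10 µM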
# [7] = yeast 75Q aggregation reduction – 75Q-TubU reporter (AID 1593); conditions: Yeast 75Q polyglutamine aggregation reporter
# [8] = restoration of touch response, mutant HTT neurons – whole organism, C. elegans mechanosensory neurons, N-terminal huntingtin (AID 1599); conditions: C. elegans polyQ-huntingtin mechanosensory neurons, stronger effect = higher value
# [9] = blockers of cytochrome c efflux from mitochondria – biochemical, purified mitochondria (AID 1603); conditions: stronger effect = lower value;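 note: mouse liver mitochondria challenged with calcium chloride; signal normalized to the plate average as 100%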
# [10] = polyglutamine aggregate formation blockers (AID 1604); conditions: polyglutamine-induced protein aggregation inhibition assay; stronger effect = higher value; tested at 2.5 µM
# [11] = glutamate transport activators, MN-1 cells, MN-1 cell line (AID 1612); conditions: MN-1 motor neuron cells, stronger effect = higher value;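 note: tested at 1 µM final; 0% = mean of DMSO vehicle wells on each plate; positive means more glutamate uptake than control and negative means less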
# [12] = GFP-Q80 aggregate reduction, neuronal-like cells, cell-based, NGF-treated PC12, GFPQ80 (AID 1614); conditions: PC12 NGF-treated GFP-polyQ80 inclusion reduction;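 note: lower means fewer inclusions and 0 means no inclusions at all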
# [13] = 75Q-TubH aggregate inhibition, S. cerevisiae, yeast (AID 1616); conditions: S. cerevisiae 75Q-TubH polyglutamine aggregation suppression; stronger effect = higher value
# [14] = compounds altering circadian rhythm period length – cell-based, LOPAC library, luminescence reporter (AID 2774); conditions: circadian reporter cells, at 7 µM, actives lie on both sides;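 note: values are relative to mean of DMSO wells on each plate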
# [15] = tested on: Hepatitis C virus NS3 helicase; assay: blockers of NS3h binding to ssDNA – biochemical, fluorescence polarization, LOPAC1280 library, primary screen (AID 687035; in the data active = inhibition above about 37%); conditions: Purified HCV NS3 helicase, Cy5-dT15 ssDNA binding fluorescence polarization; stronger effect = higher value; concentration not given here
# [16] = compounds altering Cy5-DNA-NS3h complex signal – biochemical, LOPAC1280, artefact control for HCV NS3 helicase inhibitor project (AID 687037); conditions: Cy5-DNA-NS3h complex fluorescence interference counterscreen
# [17] = blockers of cellular phospholipid synthesis – cell-based, LOPAC library, screen 4, primary screen (AID 1347384); conditions: animal cells, phospholipid biosynthesis inhibition screen; at 10 µM
# [18] = galactose survival enhancers in mitochondrial complex I cybrids – cell-based, galactose medium, ATP luminescence, primary screen (AID 1645843;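 active = z-score of at least 1.8 in each of two replicates, scored against plate mean and spread of sample wells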;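 note: positive z means more ATP and so rescue of galactose-driven cybrid death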); conditions: complex I mutant cybrid cells, 72 h, stronger effect = higher value
# [19] = target: ATP-dependent translocase ABCB1 (Homo sapiens) (UniProt P08183); assay: P-glycoprotein substrate transport blockade – cell-based (AID 377; in the data active = fluorescence slope change above about 50%); conditions: MDR1-expressing cells, fluorescent substrate accumulation slope; stronger effect = higher value; concentration not given here
# Chain of ATP-dependent translocase ABCB1 (Homo sapiens) (P08183 whole entry, looked up): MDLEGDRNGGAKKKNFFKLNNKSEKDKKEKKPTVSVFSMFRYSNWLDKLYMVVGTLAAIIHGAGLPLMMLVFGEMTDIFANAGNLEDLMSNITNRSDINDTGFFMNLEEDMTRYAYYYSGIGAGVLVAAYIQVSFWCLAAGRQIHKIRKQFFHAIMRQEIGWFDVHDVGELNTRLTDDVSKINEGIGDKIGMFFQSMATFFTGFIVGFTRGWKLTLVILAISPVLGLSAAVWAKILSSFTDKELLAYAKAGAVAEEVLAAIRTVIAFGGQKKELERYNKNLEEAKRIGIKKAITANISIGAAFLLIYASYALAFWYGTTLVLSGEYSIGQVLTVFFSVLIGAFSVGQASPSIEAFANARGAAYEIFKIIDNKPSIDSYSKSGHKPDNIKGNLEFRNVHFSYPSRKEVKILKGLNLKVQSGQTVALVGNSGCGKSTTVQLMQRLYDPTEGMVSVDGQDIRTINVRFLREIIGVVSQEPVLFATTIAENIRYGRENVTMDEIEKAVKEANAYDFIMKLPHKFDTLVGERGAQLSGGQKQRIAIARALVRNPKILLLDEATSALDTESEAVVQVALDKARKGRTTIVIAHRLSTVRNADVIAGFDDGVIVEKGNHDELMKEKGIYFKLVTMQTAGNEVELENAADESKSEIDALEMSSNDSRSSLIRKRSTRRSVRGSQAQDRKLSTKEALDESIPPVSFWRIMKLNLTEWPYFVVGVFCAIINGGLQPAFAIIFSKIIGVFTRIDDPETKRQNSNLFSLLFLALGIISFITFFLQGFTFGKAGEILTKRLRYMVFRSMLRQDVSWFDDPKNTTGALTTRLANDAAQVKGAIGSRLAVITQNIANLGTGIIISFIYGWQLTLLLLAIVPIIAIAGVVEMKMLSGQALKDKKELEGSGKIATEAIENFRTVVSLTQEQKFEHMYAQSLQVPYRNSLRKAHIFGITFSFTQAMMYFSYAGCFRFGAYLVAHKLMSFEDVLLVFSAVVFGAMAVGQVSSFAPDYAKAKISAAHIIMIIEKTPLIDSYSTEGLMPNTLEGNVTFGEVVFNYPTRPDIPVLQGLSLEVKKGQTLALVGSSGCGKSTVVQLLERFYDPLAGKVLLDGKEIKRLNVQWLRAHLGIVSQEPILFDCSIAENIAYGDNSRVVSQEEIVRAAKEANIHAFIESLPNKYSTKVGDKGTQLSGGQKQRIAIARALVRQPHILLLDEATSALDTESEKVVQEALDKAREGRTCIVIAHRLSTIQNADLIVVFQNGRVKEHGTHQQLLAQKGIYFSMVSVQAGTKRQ
# [20] = compounds altering viability of human ES cells (AID 493140); conditions: human embryonic stem cell survival screen; stronger effect = higher value;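 note: cells exposed to compounds for four days before counting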
# [21] = P. berghei load reduction in hepatocytes – cell-based, HepG2, luciferase luminescence, HepG2 viability, primary screen (AID 624349; in the data active = parasite load remaining mostly below about 12%, no sharp cut-off; inactive = mostly above about 10%;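 note: 100% = mean of DMSO negative control wells on the same plate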); conditions: P. berghei liver stage in HepG2, luciferase luminescence, concentration not given here; parasite load remaining: stronger effect = lower value; viability: measured here: HepG2 viability without parasites
# [22] = viability loss in pontine glioma line – cell-based, JHH-DIPG-1, MIPE4.0, CellTiter-Glo, qHTS, dose response (AID 1347062; cut-off not given, nearly all actives have AC50 up to about 27 µM); conditions: JHH-DIPG-1 viability, CellTiter-Glo ATP luminescence
# [23] = viability loss in pontine glioma line – cell-based, SU-DIPG-IV, MIPE4.0, CellTiter-Glo, qHTS, dose response (AID 1347063; cut-off not given, nearly all actives have AC50 up to about 30 µM;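 note: compound exposure lasted 48 hours before the viability readout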); conditions: CellTiter-Glo ATP luminescence
# [24] = chitosan synthesis blockers in C. neoformans – flow cytometry, Cibacron Brilliant Red staining (AID 1347148); conditions: Cryptococcus neoformans chitosan, stronger effect = lower value; at 10 µM unless noted;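 note: compound exposure lasted three days at 37 degrees C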
# [25] = viability loss in pontine glioma line – cell-based, SU-DIPG-XIII, MIPE4.0, CellTiter-Glo, qHTS, dose response (AID 1347061; cut-off not given, nearly all actives have AC50 up to about 37 µM;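 note: cells exposed to compound for 48 hours before readout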); conditions: CellTiter-Glo ATP luminescence
# [26] = rescue of PC12 cells from polyQ htt toxicity – LDH release (AID 1610); conditions: PC12 mutant huntingtin toxicity, final LDH at 4 uM, stronger effect = lower value
# [27] = viability loss in pontine glioma line – cell-based, SU-DIPG-XXV, MIPE5.0, CellTiter-Glo, qHTS, dose response (AID 1347065; cut-off not given, nearly all actives have AC50 up to about 26 µM;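 note: cells exposed to compound for 48 hours before ATP readout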); conditions: CellTiter-Glo ATP luminescence
# [28] = growth inhibition of DIPG cells – cell-based, MIPE5.0 library, qHTS (AID 1347068; cut-off not given, nearly all actives have IC50 up to about 30 µM); conditions: SU-DIPG-XXV viability
# [29] = stronger effect = lower value, cell number ratio, induced over uninduced
# [30] = measured here: relative caspase fold change +Dox/-Dox
# [31] = measured here: total cells with miR-34 induction, stronger effect = lower value
# [32] = measured here: total cells without miR-34 induction
# [33] = MELAS cybrid survival, CellTiter-Glo 48 h, stronger effect = higher value
# [34] = Rieske KO mouse fibroblast survival, CellTiter-Glo 72 h
smiles,measurement,setting,value
C[N+]1(C)[C@@H]2CC[C@H]1CC(OC(=O)C(O)c1ccccc1)C2 (stereo not given in full),inhibition,[1],-20.5% (inactive)
same,fold change,[2]; [29],0.938 (inactive)
same,fold change,[2]; [30],0.48
same,cell count,[2]; [31],8390
same,cell count,[2]; [32],8940
same,z-score,[3]; [33],-0.289 (inactive)
same,z-score,[3]; [34],-0.189
same,remaining NAD,[4],10 nM (inactive)
same,luciferase signal,[5],20 AU (inactive)
CC(=O)NCCc1c[nH]c2ccc(O)cc12,inhibition,[6],26.8%
same,score,[7],1.5
same,rescue above control,[8],2.04
same,cytochrome c release ratio,[9],0.84
same,inhibition of aggregation,[10],31.4%
same,glutamate uptake change,[11],0.88%
same,inclusion score,[12],2
same,aggregation suppression score,[13],1.34
same,period change,[14],-0.07 h (inactive)
same,inhibition,[15],0% (inactive)
same,fluorescence ratio (interference),[16],1 (inactive)
same,inhibition,[1],8.58% (inactive)
same,fold change,[2]; [29],1.02 (inactive)
same,fold change,[2]; [30],1.87
same,cell count,[2]; [31],10700
same,cell count,[2]; [32],10400
same,outcome,[17],inactive
same,luciferase signal,[5],32 AU (inactive)
same,z-score,[18],0.08 (inactive)
CC(Oc1ccccc1)C(=O)N[C@@H]1C(=O)N2[C@@H]1SC(C)(C)[C@@H]2C(=O)O (stereo not given in full),fluorescence slope change,[19],56.9% (active)
same,inhibition,[6],11.2%
same,score,[7],1.4
same,rescue above control,[8],-10.5
same,cytochrome c release ratio,[9],1.15
same,inhibition of aggregation,[10],78.9%
same,glutamate uptake change,[11],10.6%
same,inclusion score,[12],2
same,aggregation suppression score,[13],1.29
same,survival,[20],7.92 (inactive)
same,parasite load remaining,[21],116% (inactive) and 55% (inactive)
same,viability,[21],109% and 84.1%
same,inhibition,[1],1.89% (inactive)
same,fold change,[2]; [29],0.935 (inactive) and 0.907 (inactive)
same,fold change,[2]; [30],1.21 and 2.74
same,cell count,[2]; [31],8390 and 12400
same,cell count,[2]; [32],8980 and 13600
same,z-score,[3]; [33],-0.192 (inactive)
same,z-score,[3]; [34],-0.917
same,remaining NAD,[4],10 nM (inactive)
same,luciferase signal,[5],36 AU (inactive)
CSC(N)=NCCC[C@H](N)C(=O)O,period change,[14],0.125 h (inactive)
same,inhibition,[15],-3% (inactive)
same,fluorescence ratio (interference),[16],1 (inactive)
same,inhibition,[1],-13.5% (inactive)
same,fold change,[2]; [29],1.1 (inactive) and 0.994 (inactive)
same,fold change,[2]; [30],0.973 and 0.749
same,cell count,[2]; [31],11000 and 6220
same,cell count,[2]; [32],10000 and 6260
same,outcome,[17],inactive
same,z-score,[18],0.215 (inactive)
O=C(N[C@@H](Cc1ccccc1)C(=O)CCl)OCc1ccccc1,period change,[14],-0.215 h (inactive)
same,inhibition,[15],0% (inactive)
same,fluorescence ratio (interference),[16],1 (inactive)
same,inhibition,[1],6.1% (inactive)
same,fold change,[2]; [29],1.3 (inactive)
same,fold change,[2]; [30],1.36
same,cell count,[2]; [31],816
same,cell count,[2]; [32],626
same,outcome,[17],inactive
same,z-score,[18],-1.33 (inactive)
COc1ccc2ccc(=O)oc2c1CC=C(C)C,inhibition,[1],9.51% (inactive)
same,outcome,[22],inactive
same,outcome,[23],inactive
same,fold change,[2]; [29],0.94 (inactive)
same,fold change,[2]; [30],0.78
same,cell count,[2]; [31],8510
same,cell count,[2]; [32],9050
same,z-score,[3]; [33],-0.211 (inactive)
same,z-score,[3]; [34],-1.1
same,luciferase signal,[5],36 AU (inactive)
NCCCCCCNS(=O)(=O)c1cccc2c(Cl)cccc12,inhibition,[6],-15.2% and 22.6% and 2.95%
same,score,[7],1.04 and 1.62 and 0.88
same,rescue above control,[8],4.12 and -5.26 and -2.52
same,cytochrome c release ratio,[9],1.16 and 0.95 and 1.09
same,inhibition of aggregation,[10],51% and 55.6% and 36.6%
same,glutamate uptake change,[11],18.7% and -10.2% and 14.1%
same,inclusion score,[12],1
same,aggregation suppression score,[13],0.802 and 0.897 and 0.965
same,period change,[14],0.025 h (inactive)
same,inhibition,[1],8.63% (inactive)
same,fold change,[2]; [29],0.955 (inactive)
same,fold change,[2]; [30],0.859
same,cell count,[2]; [31],4060
same,cell count,[2]; [32],4250
same,fold fluorescence,[24],9.13 [at 132.5 µM] (inactive)
CO/N=C(\C(=O)N[C@@H]1C(=O)N2C(C(=O)OCOC(=O)C(C)(C)C)=C(/C=C\c3scnc3C)CS[C@H]12)c1csc(N)n1,inhibition,[1],-4.41% (inactive)
same,outcome,[25],inactive
same,outcome,[22],inactive
same,remaining NAD,[4],10 nM (inactive)
CCOc1ccc2c(c1)C(C)=CC(C)(C)N2,fluorescence slope change,[19],16.6% (inactive)
same,inhibition,[6],14.7%
same,score,[7],0.77
same,rescue above control,[8],5.1
same,cytochrome c release ratio,[9],0.79
same,inhibition of aggregation,[10],25.8%
same,normalised LDH release,[26],1.06
same,glutamate uptake change,[11],23.6%
same,aggregation suppression score,[13],0.616
same,survival,[20],2.08 (inactive)
same,parasite load remaining,[21],29.9% (inactive)
same,viability,[21],95.9%
same,inhibition,[1],17.3% (inactive)
same,fold change,[2]; [29],0.841 (inactive)
same,fold change,[2]; [30],1.09
same,cell count,[2]; [31],8590
same,cell count,[2]; [32],10200
same,z-score,[3]; [33],1.71 (inactive)
same,z-score,[3]; [34],0.609
same,luciferase signal,[5],48 AU (inactive)
C=C1CC[C@H](O)C/C1=C/C=C1\CCC[C@]2(C)[C@@H]([C@H](C)/C=C/[C@H](C)C(C)C)CC[C@@H]12,fluorescence slope change,[19],66.6% (active)
same,parasite load remaining,[21],50.6% (inactive)
same,viability,[21],130%
same,inhibition,[1],12.3% (inactive)
same,fold change,[2]; [29],0.934 (inactive)
same,fold change,[2]; [30],1.53
same,cell count,[2]; [31],7580
same,cell count,[2]; [32],8110
same,remaining NAD,[4],10 nM (inactive)
same,luciferase signal,[5],144 AU (inactive)
C[C@H]1[C@H](C)CC[C@]2(C(=O)O)CC[C@]3(C)C(=CC[C@@H]4[C@@]5(C)CC[C@H](O)C(C)(C)[C@@H]5CC[C@]43C)[C@H]12,parasite load remaining,[21],32.3% (inactive)
same,viability,[21],73.8%
same,inhibition,[1],14.7% (inactive)
same,outcome,[25],inactive
same,AC50,[23],42.9 µM (active)
same,AC50,[27],18.6 µM (active)
same,outcome,[28],inactive
same,fold change,[2]; [29],0.941 (inactive)
same,fold change,[2]; [30],1.58
same,cell count,[2]; [31],8760
same,cell count,[2]; [32],9310
same,luciferase signal,[5],40 AU (inactive)
N[C@@H](Cc1c[nH]c2ccccc12)C(=O)O,inhibition,[6],8.74%
same,score,[7],1.61
same,rescue above control,[8],-5.37
same,cytochrome c release ratio,[9],0.96
same,inhibition of aggregation,[10],63.4%
same,glutamate uptake change,[11],-7.55%
same,inclusion score,[12],2
same,aggregation suppression score,[13],1.04
same,period change,[14],0.11 h (inactive)
same,inhibition,[15],2% (inactive)
same,fluorescence ratio (interference),[16],1 (inactive)
same,inhibition,[1],3.98% (inactive)
same,fold change,[2]; [29],0.995 (inactive)
same,fold change,[2]; [30],0.835
same,cell count,[2]; [31],9660
same,cell count,[2]; [32],9710
same,outcome,[17],inactive
same,remaining NAD,[4],10 nM (inactive)
same,luciferase signal,[5],136 AU (inactive)
same,z-score,[18],0.315 (inactive)
